Screening results: PubChem, National Center for Advancing Translational Sciences (NCATS)
The list is not random: actives were taken first. Their share in the collection is about 5.3%.
TDP1 inh: TDP1 (human) enzyme inhibition | recombinant TDP1, AlphaScreen DNA substrate cleavage | AID 485290 | Potency, µM (top dose mostly 130 µM), without a hit: top-dose activity change, negative = inhibition, most hits filed as inhibitors | 350,000 compounds, 0.28% hits | Q9NUW8; also: potency is read from the fitted curve at half-maximal effect; % is scaled to controls: 0 for no effect and ±100 for the full control effect; nearly all actives have a fitted effect of over 40% in size
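AlphaScreen read-out: signal falls as enzyme removes the 3' tyrosine-FITC from a 5'-biotinylated DNA oligo (15 nM, 5 min, RT). Enzyme was E. coli-made recombinant Tdp1 at 1 nM, exposed to compound for 15 min beforehand; beads 10 ug/ml, 10 min.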
JMJD2A Tudor inh: inhibitors of human JMJD2A Tudor domain; O75164; Potency, µM (highest dose often 114 µM), for inactives: at the top dose activity change, negative = inhibition, most hits filed as inhibitors; AlphaScreen JMJD2A-Tudor / H3K4me3 peptide binding; 390,000 compounds, 4.4% hits; also: potency is read from the fitted curve at half-maximal effect; % is scaled to controls: 0 for no effect and ±100 for the full control effect; nearly all actives have a fitted effect of over 50% in size
BAZ2B block: blocks human BAZ2B. Potency, µM (series often up to 114 µM), without a hit: at the highest dose activity change, negative = inhibition, actives largely listed as inhibitors. Q9UIF8. AlphaScreen BAZ2B-H3K14Ac peptide displacement. 360,000 compounds, 4.4% hits; also: potency is read from the fitted curve at half-maximal effect; % is scaled to controls: 0 for no effect and ±100 for the full control effect; nearly all actives have a fitted effect of over 60% in size
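Protein-peptide AlphaScreen: BAZ2B 50 nM, b-H3K14Ac 50 nM, 1x PBS pH 7.4 + 0.01% Tween-20. Preincubation 30 min RT; cpd 30 min RT (top 110 uM); beads 20 min RT, light-protected.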
CtBP-E1A blk: inhibitors of CtBP/E1A interaction; AlphaScreen GST-E1A/His-CtBP binding, 1536-well; stronger effect = lower value; activity change, % (concentration not given with the values); 340,000 compounds, 0.49% hits; in the data active = activity change below about -65%; inconclusive = mostly about -30% to -63%; also: % is scaled to controls: 0 for no effect and ±100 for the full control effect
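AlphaScreen with 125 nM GST-E1A and 125 nM His-CtBP (5X stocks) in Tris pH 8.0, 300 mM NaCl, BSA, Tween 20, TCEP. Compounds preincubated 2 h at 37 deg C, then glutathione donor/nickel acceptor beads added for 1 h at 37 deg C in dark.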
Six1-Eya2 blk: blocks human Six1 binding to Eya2; Q15475+O00167; AlphaScreen GST-Six1/His-Eya2 binding, biochemical; stronger effect = lower value; AID 651725; activity change, % (no concentration beside the values); 360,000 compounds, 0.56% hits; in the data active = activity change below about -65%; inconclusive = mostly about -30% to -63%; also: % is scaled to controls: 0 for no effect and ±100 for the full control effect
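GST-Six1 + His-Eya2 (5X stock: 250/500 nM); Tris pH 8.0, 300 mM NaCl, 0.05% BSA, 0.02% Tween 20; GSH donor/Ni acceptor beads; 1 h 37 °C dark; AlphaScreen readout.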
HP1b chromo inh: inhibitors of HP1-beta chromodomain binding to methylated histone tails; P83916; AlphaScreen HP1-beta / biotin-H3K9me3 peptide binding; Potency, µM (highest dose often 114 µM), inactives show at the highest dose activity change, negative = inhibition, usual class: inhibitors; 390,000 compounds, 0.56% hits; AID 540317; also: potency is read from the fitted curve at half-maximal effect; nearly all actives have a fitted effect of over 70% in size
Target sequence (P83916 whole entry, looked up): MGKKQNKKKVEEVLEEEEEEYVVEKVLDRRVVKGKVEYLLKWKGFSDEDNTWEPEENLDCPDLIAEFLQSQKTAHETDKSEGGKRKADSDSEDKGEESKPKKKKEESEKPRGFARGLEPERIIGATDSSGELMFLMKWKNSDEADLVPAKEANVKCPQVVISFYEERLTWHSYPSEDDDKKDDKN
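AlphaScreen: HP1-beta (50 nM) preformed 30 min with biotin-H3(1-18)K9me3 peptide (50 nM) in PBS pH 7.4, 0.01% Tween-20. Compound added for 30 min at RT, then streptavidin donor/nickel chelate acceptor beads (10 ug/mL) for 30 min.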
An asterisk follows results filed as active; ? = inconclusive; / = not tested or not shown; [ ] = dose if it differs, or a comment. Unless noted, calls follow the shape of the dose curve; as a rule, active = well fitted inhibition curve with a large enough effect; inconclusive = small, poorly fitted or top-dose-only effect; inactive = no such curve, though single readings can be large or run the other way.

SMILES	TDP1 inh	JMJD2A Tudor inh	BAZ2B block	CtBP-E1A blk	Six1-Eya2 blk	HP1b chromo inh
CCOC(=O)C1=C(N)OC2=C(C(=O)CC(C)(C)C2)C1c1ccco1 (stereo not drawn)	-3%	56µM*	-19%	-10	2	10%
COc1ccc(OC)c2sc(N(Cc3cccnc3)C(C)=O)nc12	5%	-6%	-4%	/	/	30%
CCOC(=O)c1ccc(NC(=O)C(C)Sc2nc(=O)cc(N)n2CCc2ccccc2)cc1 (stereo not drawn)	3%	-27%	?	/	/	2%
O=C(CNS(=O)(=O)c1ccc(Br)cc1Cl)OCC(=O)c1ccc[nH]1	1%[0.505 µM]	-25%	-4%	-8	1	21%
COc1ccc(C(=O)NNC(=S)NC(=O)c2cccc([N+](=O)[O-])c2)cc1	/	-17%	/	-5	-6	6%
C/C(=N/Nc1ccnc2cc(Cl)ccc12)c1ccc(N)cc1	/	?	45µM*	-20	-22	-8%
Cc1ccc2c(CC(=O)NCCc3ccc(S(N)(=O)=O)cc3)coc2c1	/	45µM*	-12%	11	2	16%
CN(Cc1ccccc1)S(=O)(=O)c1ccc2[nH]c3c(c2c1)CCCCC3	-4%	?	-31%[57.1 µM]	/	/	-9%
COC(=O)c1scc(-c2ccc(C)cc2)c1S(=O)(=O)N1CCN(c2ccc(C(C)=O)cc2)CC1	8%	-29%	-18%	/	/	43%
CCCCCc1cc(=O)oc2c(C(CCN3CCCC(C)C3)c3ccc(N(C)C)cc3)c(OC)cc(OC)c12 (stereo not drawn)	11%	25µM*	11µM*	/	?	25µM*
CCCC[C@]12Cc3cc(OC)c(OC)cc3C(O1)C1=C(O2)C(=O)c2ccccc2C1=O	/	/	7.1µM*	/	/	/
S=C(Nc1ccccc1)N1N=C(c2cccs2)CC1c1cccs1 (stereo not drawn)	/	20µM*	-16%	0	-16	-15%
O=C(NC(=S)NNC(=O)c1ccccc1O)c1cccc([N+](=O)[O-])c1	/	79µM*	45µM*	-90*	-77*	-18%
COc1ccc(NC(=O)CSc2nnc(N)s2)cc1	5%	-10%	-2%	1	2	17%
CCn1cc(C(=O)O)c(=O)c2cc(S(=O)(=O)N3CCCCCC3)ccc21	1%	-2%	71µM*	-22	7	41%
COC(=O)C(CSCc1ccccc1)NC(=O)CSc1nc(C)cc(=O)[nH]1 (stereo not drawn)	0%	50µM*	3%	1	8	-2%
COC[C@H]1O[C@@H](c2c(OC)cc(OC)cc2OC)[C@H](OC)[C@@H](OC)[C@@H]1OC	2%	/	/	/	/	/
O=C(O)CCCN1C(=O)/C(=C\c2ccccc2OCc2ccccc2)SC1=S	/	56µM*	50µM*	-13	-5	?
COc1ccc(NC(=O)CC2C(=O)N(c3ccc(C)cc3)C(=O)N2C2CCCC2)cc1 (stereo not drawn)	6%	-23%	-15%	/	/	18%
N/C(=N\OC(=O)/C=C/c1ccccc1Cl)c1ccccn1	5%	-7%	79µM*	?	-18	60%
O=[N+]([O-])c1cc(/C=N/O)ccc1Sc1ccccc1	-4%	56µM*	50µM*	-17	-18	-40%
CCc1ccc(OCCNc2cc(N3CCNC(C)C3)ccc2[N+](=O)[O-])cc1 (stereo not drawn)	4%[56.1 µM]	40µM*	35µM*	-26	?	?
Cn1c2cc(S(C)=O)sc2c2cnn(Cc3cccc(O)c3)c(=O)c21 (stereo not drawn)	1%	4%	/	/	/	/
NNc1ccccc1C(F)(F)F	50µM*	32µM*	50µM*	4	1	?
CCc1ccc(-c2nc3cc(NC(=O)c4ccc(F)cc4)ccc3o2)cc1	0%[12.3 µM]	-11%	4%	/	/	41%
SMILES	TDP1 inh	JMJD2A Tudor inh	BAZ2B block	CtBP-E1A blk	Six1-Eya2 blk	HP1b chromo inh
COc1cccc(CNCC(O)COc2ccc(C(=O)c3ccccc3)cc2)c1 (stereo not drawn)	/	56µM*	50µM*	-2	-10	?
CCOC(=O)N1CCC(NCCNC(=O)c2ccc(F)c(F)c2)CC1	0%	-1%	-1%	4	4	34%
O=[N+]([O-])c1ccccc1/C=C/C=N/Nc1nc(N2CCCCC2)nc(N2CCCCC2)n1	7%	?	?	2	1	?
CC(C)(C)C1CCC(=NNc2ncc(C(F)(F)F)cc2Cl)CC1 (stereo not drawn)	3%	-30%	79µM*	5	-3	13%
CC(Nc1ccc2c(c1)OCCO2)C(=O)N1c2ccccc2CC1C (stereo not drawn)	11%	?	40µM*	-23	-15	-13%
CNCCOc1ccccc1OC(C)C	?	2.2µM*	?	9	1	-25%
CCOC(=O)C1/C(=N\O)CC(C)(O)C(C(=O)OCC)C1c1ccc(N(C)C)cc1 (stereo not drawn)	-4%	-36%	79µM*	3	7	15%
CCCOc1ccc(C2CC(=O)Nc3c2c(=O)n(C)c(=O)n3C)cc1OC (stereo not drawn)	2%	?	0%	/	/	35%
S=C1Cc2ccccc2N1	5%	79µM*	-35%	-4	-21	?
Cc1c(C#N)c(O)[nH]c(=O)c1N=Nc1ccc(Br)cc1C(=O)O	/	?	?	-89*	-71*	-5%[57 µM]
COCC(C)NCc1ccc(OC)c(Br)c1 (stereo not drawn)	/	18µM*	50µM*	1	2	?
Cc1cc([N+](=O)[O-])nn1CC(=O)N/N=C/c1ccccc1F	7%	0%	-6%	-4	-3	7%
CCOc1cc(-c2nn3cnnc3s2)cc(OCC)c1OCC	8%	18µM*	3%	-1	-2	-9%
